This is an account of results in PubChem BioAssay (Tox21).

Test [1] is described as follows: qHTS assay for small molecule agonists of the p53 signaling pathway (AID 651631; calls by dose curve; further: nearly all actives have a fitted effect of over 15% in size; further: potency means the concentration at half of the fitted maximal effect). The procedure, abridged:
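HCT-116 p53RE-bla reporter line, 16 h compound treatment at 37 °C, then fluorescence after 2 h with B/G FRET substrate.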

Test [2] in a line: qHTS assay for small molecules that induce genotoxicity in human embryonic kidney cells expressing luciferase-tagged ATAD5 (AID 651632). Further: nearly all actives have a fitted effect of over 15% in size. Further: potency means the concentration at half of the fitted maximal effect. In outline:
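Reporter cells (HEK293T) express luciferase-tagged ATAD5, a protein that accumulates after DNA damage. Treat 16 hr at 37C/5% CO2, add Amplite, wait 30 min at RT, and read luminescence.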
In general terms: qHTS replaces the single test concentration by a dilution series.

A short description of test [3]: qHTS assay for small molecule agonists of the p53 signaling pathway - cell viability (AID 651633; calls by dose curve; further: nearly all actives have a fitted effect of over 30% in size; further: potency means the concentration at half of the fitted maximal effect). The procedure, abridged: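 Viability counter-read: CellTiter-Glo luminescence (30 min, room temperature) in the same p53RE-bla plates. These plates had been exposed to compounds for 16 h at 37 C.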
Test [4] in a line: qHTS assay for small molecules that induce genotoxicity in human embryonic kidney cells expressing luciferase-tagged ATAD5 - cell viability (AID 651634; calls by dose curve; further: nearly all actives have a fitted effect of over 25% in size). The procedure, abridged:
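Seeding of 2,000 HEK293T ATAD5-luciferase cells per well preceded pin-tool compound transfer. Plates sat 15.5 hr at 37C under 5% CO2, then fluorescence was read after 30 min with CellTiter-Fluor.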

Test [5] is described as follows: qHTS assay for small molecule disruptors of the mitochondrial membrane potential - cell viability (AID 720634; calls by dose curve;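 further: human HepG2 liver cancer cells; series mostly up to about 83 µM; nearly all actives have a fitted effect of over 20% in size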). The procedure, abridged: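 Measuring cytotoxicity alongside mitochondrial potential, the screen quantified ATP by luminescence in HepG2 cells after 1 hr compound incubation and a 30 min room-temperature CellTiter-Glo step.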
Test [6] can be described thus: qHTS assay for small molecule disruptors of the mitochondrial membrane potential (AID 720635). Further: potency means the concentration at half of the fitted maximal effect. In outline:
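Mitochondrial membrane potential tracked with Mito-MPS dye, red aggregates (ex 540/em 590 nm) against green monomers (ex 490/em 535 nm). Compound treatment 1 hr at 37C, dye 30 min in HepG2.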

The nature of test [7]: qHTS assay to test for compound auto fluorescence at 590 nm (red) in HepG2 cells (AID 720674). In outline:
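Red autofluorescence (Ex/Em 540/590 nm, Rose Bengal sodium equivalents) was measured in HepG2 cells, 2,000 per well in MEM plus 10% FBS, plated overnight at 37 C. Readings were taken 1 hr after adding 23 nL compound or DMSO, at 37 C and 5% CO2.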

A short description of test [8]: qHTS assay to test for compound auto fluorescence at 535 nm (green) in HepG2 cells (AID 720675).
A short description of test [9]: qHTS assay to test for compound auto fluorescence at 460 nm (blue) in HEK293 cells (AID 720678). In outline:
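Measured: blue fluorescence (Ex 405/Em 460 nm) of compound-treated HEK293 cells, incubated overnight at 37C with 5% CO2 and scaled to triamterene equivalents.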

A short description of test [10]: qHTS assay to test for compound auto fluorescence at 590 nm (red) in HEK293 cells (AID 720679). The procedure, abridged: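 Using HEK293 cells at 2,000 per well, the screen added 23 nL of each compound after cell attachment and incubated overnight (37C, 5% CO2). The plate reader then captured red-label fluorescence, Ex/Em 540/590nm.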
Test [11] in a line: qHTS assay to test for compound auto fluorescence at 535 nm (green) in HEK293 cells (AID 720680).
Test [12] can be described thus: qHTS assay to test for compound auto fluorescence at 460 nm (blue) in HEK293 cell free culture (AID 720681). The procedure, abridged: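 Blue fluorescence (Ex 405/Em 460 nm, triamterene-equivalent) was read immediately after pin transfer of compound or DMSO into medium (DMEM, 10% FBS) without cells.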
A short description of test [13]: qHTS assay to test for compound auto fluorescence at 590 nm (red) in HEK293 cell free culture (AID 720683). In outline:
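Red-channel autofluorescence of compounds in culture medium (DMEM, 10% FBS), no cells, measured at 540/590 nm. Rose Bengal sodium is the reference fluorophore for equivalence.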

Test [14] can be described thus: qHTS assay to test for compound auto fluorescence at 590 nm (red) in HepG2 cell free culture (AID 720684). The procedure, abridged:
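Steps: dispense MEM/10% FBS medium, no cells; pin compound or DMSO vehicle; read red channel, Ex/Em 540/590 nm. Output given as Rose Bengal sodium equivalents.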

Test [15] is described as follows: qHTS assay to test for compound auto fluorescence at 460 nm (blue) in HepG2 cell free culture (AID 720685). The procedure, abridged: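 Compound (23 nL) or DMSO pinned into cell-free MEM with 10% FBS; blue fluorescence read at 405/460 nm excitation/emission, expressed as auto-fluorescence equivalency to triamterene.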
The nature of test [16]: qHTS assay to test for compound auto fluorescence at 535 nm (green) in HepG2 cell free culture (AID 720686).
Test [17] in a line: qHTS assay to test for compound auto fluorescence at 460 nm (blue) in HepG2 cells (AID 720687). In outline: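 Blue-channel autofluorescence (Ex/Em 405/460 nm, triamterene-equivalent) was measured after 1 hr compound exposure at 37 C, 5% CO2. Cells were HepG2, plated overnight at 37 C in MEM plus 10% FBS.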
Test [18] can be described thus: qHTS assay to test for compound auto fluorescence at 535 nm (green) in HEK293 cell free culture (AID 720682). In outline:
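Steps: dispense DMEM/10% FBS into empty wells; pin in compound or DMSO; measure fluorescence at 485/535 nm. Values are fluorescein equivalents.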

Test [19] has as its target Glucocorticoid receptor (Homo sapiens) (UniProt P04150). In words: qHTS assay to identify small molecule agonists of the glucocorticoid receptor (GR) signaling pathway (AID 720691; active means well fitted activation curve with a large enough effect in the signal ratio in the repeat runs, not every such curve was filed as active; the % refers to the signal ratio). The procedure, abridged:
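Reporter read-out: fluorescence intensity following 2 h room-temperature LiveBLAzer B/G FRET substrate loading. Prior step: GR-bla HeLa cells held 4 h, then treated 18 h at 37 C.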

Test [20] has the same target. As to the kind of experiment: qHTS assay to identify small molecule antagonists of the glucocorticoid receptor (GR) signaling pathway (AID 720692; active means well fitted inhibition curve with a large enough effect in the signal ratio in the repeat runs, not every such curve was filed as active; the % refers to the signal ratio). The procedure, abridged: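 Dexamethasone (5 nM final) stimulated a stably integrated GRE-beta-lactamase reporter in HeLa cells during 18 h co-incubation with compounds; signal was quantified as fluorescence intensity of B/G FRET substrate after 2 h.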

The structures appear in SMILES notation. Values joined by “and” are separate entries in the source; they are usually repeats but may differ in a detail not shown here. Equal values may be shown once. Inconclusive results are not listed. Active and inactive are the calls of the source. Unless noted, the call rests on the fitted dose curve; in most records, active means well fitted curve in the direction sought with a large enough effect in the repeat runs; inconclusive means weak or mixed curves; inactive means no such curve, though single readings can be large; an effect the other way counts as inactive or inconclusive.

Glucocorticoid receptor (Homo sapiens), sequence (P04150 whole entry, looked up): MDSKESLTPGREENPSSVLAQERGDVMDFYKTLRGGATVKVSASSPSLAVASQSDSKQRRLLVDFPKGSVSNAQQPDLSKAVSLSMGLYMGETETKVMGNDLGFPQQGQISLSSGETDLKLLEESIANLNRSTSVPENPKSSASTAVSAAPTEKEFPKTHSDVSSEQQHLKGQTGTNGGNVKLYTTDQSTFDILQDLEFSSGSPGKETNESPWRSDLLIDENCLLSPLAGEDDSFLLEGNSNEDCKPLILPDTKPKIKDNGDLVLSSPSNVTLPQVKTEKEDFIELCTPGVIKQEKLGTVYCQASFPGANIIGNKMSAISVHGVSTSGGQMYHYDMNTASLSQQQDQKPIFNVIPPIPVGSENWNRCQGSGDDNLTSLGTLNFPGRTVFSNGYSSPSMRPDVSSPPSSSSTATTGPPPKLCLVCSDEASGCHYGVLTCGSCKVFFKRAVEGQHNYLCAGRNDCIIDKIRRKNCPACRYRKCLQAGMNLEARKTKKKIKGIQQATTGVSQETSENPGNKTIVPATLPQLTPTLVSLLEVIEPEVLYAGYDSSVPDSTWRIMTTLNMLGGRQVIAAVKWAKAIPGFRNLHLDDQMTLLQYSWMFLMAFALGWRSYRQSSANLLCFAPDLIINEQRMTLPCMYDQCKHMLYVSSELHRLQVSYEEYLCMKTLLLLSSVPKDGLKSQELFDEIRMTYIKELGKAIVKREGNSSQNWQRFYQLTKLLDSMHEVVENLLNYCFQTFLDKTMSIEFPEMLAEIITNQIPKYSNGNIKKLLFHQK

As for `CCCCC1(COC(=O)CCC(=O)O)C(=O)N(c2ccccc2)N(c2ccccc2)C1=O`, the Potency result in [1], in [2], in [3], in [4], in test [5] and in [6] was “inactive” throughout. The Potency result in test [7], in test [8], in [9], in test [10], in [11] and in test [12] was “inactive” in each case. Also, the Potency entry in test [13], in test [14], in [15], in [16] and in test [17] was “inactive” each time.

In the case of `C[C@](N)(Cc1ccc(O)c(O)c1)C(=O)O`, the Potency result in test [1], in [2], in test [3], in test [4], in test [5] and in test [7] was “inactive” each time. For the same molecule, the Potency result in [8], in [9], in [10], in [11], in [12] and in [18] was “inactive” in each case. For the same molecule, the Potency entry in test [13], in [14], in [15], in test [16] and in test [17] was “inactive” in each case.

On to `O=C(O)c1ccccc1`, for which the Potency entry in [1], in test [2], in test [3], in test [4], in [5] and in test [6] was “inactive” throughout. In addition, the Potency result in test [7], in test [8], in test [9], in [10], in test [11] and in [12] was “inactive” throughout. The Potency entry in [13], in test [14], in test [15], in test [16] and in test [17] was “inactive” each time.

For the molecule `COc1ccc(C(Cl)=C(c2ccc(OC)cc2)c2ccc(OC)cc2)cc1`, the Potency entry in test [1], in [2], in test [3], in [4], in [5] and in test [7] was “inactive” in each case. Moreover, the Potency entry in [8], in test [9], in test [10], in test [11], in [12] and in test [13] was “inactive” each time. Also, the Potency entry in [14], in test [15], in [16], in test [17] and in test [19] was “inactive” throughout. In addition, the Potency in test [6] is 13.6 µM (active) and 21.7 µM (active).

With `C=CCc1ccc(O)c(OC)c1`, the Potency entry in test [1], in [2], in test [3], in test [4], in test [5] and in test [7] was “inactive” throughout. Further, the Potency result in test [8], in test [9], in test [10], in test [11], in test [12] and in test [18] was “inactive” each time. The Potency entry in test [13], in test [14], in test [15], in test [16] and in test [17] was “inactive” throughout.

Regarding `NS(=O)(=O)O`, the Potency entry in test [1], in test [2], in [3], in test [4], in [5] and in [6] was “inactive” each time. The Potency result in test [7], in test [8], in [9], in test [10], in test [11] and in test [12] was “inactive” throughout. The Potency entry in [18], in test [13], in [14], in test [15], in [16] and in test [17] was “inactive” throughout. Also, the Potency entry in [19] and in test [20] was “inactive” each time.

For the molecule `NC(=O)c1cccnc1`, the Potency entry in test [1], in test [2], in [3], in test [4], in [5] and in [6] was “inactive” each time. Moreover, the Potency result in test [7], in test [8], in [9], in [10], in [11] and in [12] was “inactive” each time. Also, the Potency result in test [13], in test [14], in [15], in [16], in test [17] and in test [19] was “inactive” each time. Further, the Potency entry in test [20] was “inactive”.

`OC[C@H]1O[C@H](O[C@]2(CCl)O[C@H](CCl)[C@@H](O)[C@@H]2O)[C@H](O)[C@@H](O)[C@H]1Cl`: the Potency result in [1], in test [2], in test [3], in test [4], in test [5] and in [6] was “inactive” each time. The Potency entry in test [7], in test [8], in test [9], in test [10], in test [11] and in test [12] was “inactive” in each case. Besides, the Potency result in [13], in test [14], in test [15], in test [16], in test [17] and in test [19] was “inactive” in each case. Moreover, the Potency entry in test [20] is “inactive”.

In the case of `O=c1[nH]cc(F)c(=O)[nH]1`, the Potency is 4.22 µM (active) and 3.57 µM (active) and 1.57 µM (active) in [1]; 7.5 µM (active) and 10.1 µM (active) in test [2]; 1.06 µM (active) and 991 nM (active) in test [3]. Besides, the Potency result in test [4], in [5], in [6], in [7], in test [8] and in test [9] was “inactive” throughout. Moreover, the Potency entry in [10], in test [11], in test [12], in test [13], in test [14] and in test [15] was “inactive” in each case. For the same molecule, the Potency result in test [16], in test [17], in test [19] and in test [20] was “inactive” throughout.

Take `CCOc1ccc(NC(C)=O)cc1`: the Potency result in test [1], in [2], in test [3], in test [4], in test [5] and in [6] was “inactive” throughout. In addition, the Potency result in [7], in test [8], in test [9], in test [10], in test [11] and in test [12] was “inactive” each time. The Potency result in test [18], in test [13], in test [14], in test [15], in test [16] and in test [17] was “inactive” in each case. The Potency result in test [19] and in test [20] was “inactive” each time.

Take `CN(N=O)C(=O)N[C@@H]1[C@@H](O)[C@H](O)[C@@H](CO)O[C@@H]1O`: the Potency entry in [1], in [2], in [3], in test [4], in test [5] and in test [6] was “inactive” in each case. The Potency result in [7], in test [8], in [9], in test [10], in test [11] and in test [12] was “inactive” each time. The Potency entry in test [18], in test [13], in [14], in test [15], in test [16] and in test [17] was “inactive” each time. Further, the Potency result in test [19] and in test [20] was “inactive” throughout.

In the case of `CCc1nc(N)nc(N)c1-c1ccc(Cl)cc1`, the Potency in test [1] is 8.41 µM (active); in test [3] it was 10.6 µM (active) and 12.4 µM (active). Further, the Potency entry in test [2], in test [4], in test [5], in [6], in test [7] and in [8] was “inactive” in each case. Further, the Potency entry in test [9], in test [10], in test [11], in test [12], in test [18] and in test [13] was “inactive” each time. Further, the Potency entry in test [14], in test [15], in test [16], in [17], in test [19] and in test [20] was “inactive” each time.
